Broadly, the AC50 is the midpoint of the concentration-response curve, whichever way the signal moves.

Several values for one entry are separate records, joined by “and”; a condition that tells them apart may be missing. Equal values may be shown once. Records with an inconclusive call do not appear. A structure can be active in one record and inactive in another. Activity calls are given as the source filed them. The calls were made as follows, unless noted: active = hit-call score of the fitted dose curve at least 0.9, where 1 is the maximum; inactive = score below 0.9.

Here are results for seven compounds from PubChem BioAssay (EPA / NIEHS).

Test [1] addresses Transcriptional activator Myb (Homo sapiens) (UniProt P10242). Description: ATG_Myb_CIS: Attagene CIS-FACTORIAL HepG2 Assay for human Myeloblastosis (Myb) Proto-Oncogene Transcription Factor (AID 2282986). As to conditions: HepG2 Attagene CIS-FACTORIAL Myb reporter transcription; actives raise or lower the signal. In a few lines: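 Transiently transfected HepG2 cells, treated 24 h. Reporter mRNA quantified by RT-PCR/capillary electrophoresis; bidirectional fit relative to DMSO.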

Test [2] addresses Nuclear respiratory factor 1 (Homo sapiens) (UniProt Q16656). The test is described as follows: ATG_NRF1_CIS: Attagene CIS-FACTORIAL HepG2 Assay for human Nuclear Respiratory Factor 1 (NRF1) Orphan Gene (AID 2282987). As to conditions: HepG2 NRF1 cis-element reporter, Attagene multiplex; actives raise or lower the signal. A digest of the protocol:
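Cells (HepG2, transient MRTU transfection) are exposed to compound for 24 h, then RNA isolated and reporter mRNA amplified and fluorescently labelled. Fragments are separated by capillary electrophoresis; signal change is fitted bidirectionally relative to DMSO.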

Test [3] can be described thus: ATG_NFI_CIS: Attagene CIS-FACTORIAL HepG2 Assay for human Nuclear Factor I (NFI) (AID 2282989). As to conditions: HepG2 cis-regulatory reporter, NFI response element transcription; actives raise or lower the signal. In a few lines: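 Cells: human liver HepG2, transiently transfected with promoter-regulated reporter transcription units. Exposure 24 h. Detection: fluorescent RT-PCR products separated by capillary electrophoresis, normalised to DMSO negative control.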

Test [4] addresses Myc proto-oncogene protein (Homo sapiens) (UniProt P01106). Description: ATG_Myc_CIS: Attagene CIS-FACTORIAL HepG2 Assay for human Myelocytomatosis (Myc) Proto-Oncogene Transcription Factor (AID 2282990). Conditions: HepG2, Attagene cis-reporter transcription factor activity; actives raise or lower the signal. A digest of the protocol:
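Multiplexed cis-reporter transcription in HepG2 cells after 24 h chemical treatment. Reporter mRNA measured by RT-PCR and capillary electrophoresis fluorescence; activity fitted bidirectionally against DMSO control.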

A short description of test [5]: ATG_NF_kB_CIS: Attagene CIS-FACTORIAL HepG2 Assay for human Nuclear Factor Kappa B (NF-kB) (AID 2282991). As to conditions: HepG2 Attagene cis-factorial NF-kB reporter mRNA; actives raise or lower the signal. In a few lines:
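Measures mRNA induction of an NF-kB-responsive cis-element reporter in HepG2 cells transfected with multiple reporter units, sampled 24 h post-dosing; quantified by fluorescence after RT-PCR and capillary electrophoresis, fitted for activation or inhibition against DMSO.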

Test [6] can be described thus: ATG_NRF2_ARE_CIS: Attagene CIS-FACTORIAL HepG2 Assay for human Nuclear Factor Erythroid 2 Related Factor 2 (NFR2) response to Antioxidant Response Elements (ARE) (AID 2282992). Conditions: HepG2 Attagene ARE/NRF2 reporter, transcription factor activity; actives raise or lower the signal. A digest of the protocol: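 Readout: reporter mRNA quantified by RT-PCR plus FAM-labelled primer extension, HpaI digestion and capillary electrophoresis, 24 h after dosing transfected HepG2 cells. Gain or loss of signal is fitted bidirectionally against DMSO baseline.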

Test [7] in a line: ATG_Oct_MLP_CIS: Attagene CIS-FACTORIAL HepG2 Assay for human Octamer-Binding Transcription Factor (Oct) (AID 2282993). Conditions: HepG2 Attagene cis-factorial Oct reporter, mRNA; actives raise or lower the signal. A digest of the protocol: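 HepG2, transient MRTU transfection, cis promoter elements; 24 h dosing; RT-PCR/CE fluorescence read-out of reporter mRNA; fit both directions vs DMSO.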

Test [8] deals with Cellular tumor antigen p53 (Homo sapiens) (UniProt P04637). The test is described as follows: ATG_p53_CIS: Attagene CIS-FACTORIAL HepG2 Assay for human p53 Transcription Factor (AID 2282994). Conditions: HepG2 p53 cis-element reporter, Attagene mRNA; actives raise or lower the signal. A digest of the protocol:
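Read-out: reporter mRNA by RT-PCR plus capillary electrophoresis with fluorescence detection. Human HepG2 liver cells carried transfected multi-reporter cis-element constructs, dosed 24 h. Gain or loss of signal fitted bidirectionally against DMSO control.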

Test [9] has as its target human Peroxisome Proliferator-activated Receptor alpha (PPARa), PPARA (gene 5465) (UniProt Q07869). The test is described as follows: ATG_PPARa_TRANS: Attagene TRANS-FACTORIAL HepG2 Assay for human Peroxisome Proliferator-activated Receptor alpha (PPARa) (AID 2283001; active = hit-call score of the fitted dose curve at least 0.9, where 1 is the maximum). In a few lines: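 Exposure: 24 h, transiently transfected HepG2 cells. Endpoint: GAL4-UAS reporter mRNA, RT-PCR with capillary electrophoresis fluorescence. Baseline: DMSO; increases fitted.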

For test [10], the target named is human Peroxisome Proliferator-activated Receptor delta (PPARd), PPARD (gene 5467) (UniProt Q03181). Description: ATG_PPARd_TRANS: Attagene TRANS-FACTORIAL HepG2 Assay for human Peroxisome Proliferator-activated Receptor delta (PPARd) (AID 2283002; active = hit-call score of the fitted dose curve at least 0.9, where 1 is the maximum). In a few lines:
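Multiplexed trans-activation format: HepG2 liver cells expressing exogenous NR-Gal4 chimeras and GAL4-UAS reporters were exposed for 24 h. Reporter mRNA was detected by RT-PCR with capillary electrophoresis fluorescence; activity fitted as gain of signal relative to DMSO.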

The target of test [11] is Retinoic acid receptor alpha (Homo sapiens) (UniProt P10276). The test is described as follows: ATG_RARa_TRANS: Attagene TRANS-FACTORIAL HepG2 Assay for human Retinoic Acid Receptor alpha (RARa) (AID 2283005; active = hit-call score of the fitted dose curve at least 0.9, where 1 is the maximum). A digest of the protocol: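 HepG2 cells transiently transfected with multiple reporter units expressing chimeric RARα-GAL4 fusion, with GAL4-UAS-driven reporters. After 24 h compound exposure, reporter mRNA induction quantified by RT-PCR and capillary electrophoresis with fluorescent labeling; gain-of-signal fitted relative to DMSO control.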
Retinoic acid receptor alpha (Homo sapiens), sequence (P10276 whole entry, looked up, the tested form may be a part): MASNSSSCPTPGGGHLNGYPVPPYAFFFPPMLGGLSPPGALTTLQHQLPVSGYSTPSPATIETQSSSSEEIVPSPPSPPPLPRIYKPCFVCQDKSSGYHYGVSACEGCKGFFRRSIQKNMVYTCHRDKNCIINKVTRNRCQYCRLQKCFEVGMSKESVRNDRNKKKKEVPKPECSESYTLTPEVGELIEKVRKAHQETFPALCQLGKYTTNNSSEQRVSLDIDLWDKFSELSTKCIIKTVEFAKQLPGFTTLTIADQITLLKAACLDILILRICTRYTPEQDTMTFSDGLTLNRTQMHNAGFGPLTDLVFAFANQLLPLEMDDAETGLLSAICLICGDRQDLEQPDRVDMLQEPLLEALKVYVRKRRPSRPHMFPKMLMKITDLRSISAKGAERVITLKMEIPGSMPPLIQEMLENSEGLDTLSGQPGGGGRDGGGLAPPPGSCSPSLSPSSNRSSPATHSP

For test [12], the target named is Peroxisome proliferator-activated receptor gamma (Homo sapiens) (UniProt P37231). The test is described as follows: ATG_PPARg_TRANS: Attagene TRANS-FACTORIAL HepG2 Assay for human Peroxisome Proliferator-activated Receptor-gamma (PPARg) (AID 2283007; active = hit-call score of the fitted dose curve at least 0.9, where 1 is the maximum). In a few lines: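 Gain-of-signal endpoint relative to DMSO, derived from reporter mRNA levels quantified by RT-PCR and capillary electrophoresis. Cells were HepG2 transiently expressing a chimeric NR-Gal4 construct with GAL4-UAS reporters, exposed to chemicals for 24 h.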
Peroxisome proliferator-activated receptor gamma (Homo sapiens), sequence (P37231 whole entry, looked up, the tested form may be a part): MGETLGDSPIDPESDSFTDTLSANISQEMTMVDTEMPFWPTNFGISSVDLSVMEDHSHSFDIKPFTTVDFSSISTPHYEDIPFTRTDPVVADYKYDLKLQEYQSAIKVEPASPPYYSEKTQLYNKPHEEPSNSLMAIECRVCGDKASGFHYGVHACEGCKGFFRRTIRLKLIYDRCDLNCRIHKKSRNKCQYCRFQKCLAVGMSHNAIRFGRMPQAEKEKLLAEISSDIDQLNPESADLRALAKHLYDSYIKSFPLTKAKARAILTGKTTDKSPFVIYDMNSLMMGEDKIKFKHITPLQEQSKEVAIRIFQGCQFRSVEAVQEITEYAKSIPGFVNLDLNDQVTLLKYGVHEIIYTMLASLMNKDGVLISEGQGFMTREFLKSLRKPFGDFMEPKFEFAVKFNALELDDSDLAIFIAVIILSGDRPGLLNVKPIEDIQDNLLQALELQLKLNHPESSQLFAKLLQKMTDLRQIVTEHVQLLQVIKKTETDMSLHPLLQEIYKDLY

Test [13] concerns the target Nuclear receptor subfamily 1 group I member 2 (Homo sapiens) (UniProt O75469). The test is described as follows: ATG_PXR_TRANS: Attagene TRANS-FACTORIAL HepG2 Assay for human Pregnane X Receptor (PXR) (AID 2283008; active = hit-call score of the fitted dose curve at least 0.9, where 1 is the maximum). In a few lines: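 Trans-factorial format: exogenous NR-Gal4 fusion activity, not endogenous factor, in transfected human HepG2 liver cells. After 24 h dosing, RNA isolated, reverse-transcribed, amplified and resolved by capillary electrophoresis; induction scored versus DMSO.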

For test [14], the target named is human Retinoic Acid Receptor beta (RARb), RARB (gene 5915) (UniProt P10826). Description: ATG_RARb_TRANS: Attagene TRANS-FACTORIAL HepG2 Assay for human Retinoic Acid Receptor beta (AID 2283004; active = hit-call score of the fitted dose curve at least 0.9, where 1 is the maximum). A digest of the protocol:
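Transient transfection of HepG2 with multiple reporter units → chemical dosing, 24 h → total RNA isolation → RT with oligo(dT) → reporter-specific PCR, 6-FAM primer extension, HpaI digest → capillary electrophoresis. Positive direction vs DMSO control.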

The nature of test [15]: BSK_3C_TissueFactor: BioMAP Diversity Plus: 3C Assay for Tissue Factor Biomarker Activity (AID 2282997). Conditions: BioMAP 3C HUVEC, tissue factor biomarker readout; actives raise or lower the signal. In a few lines: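 After a 24 h chemical exposure of primary human umbilical vein endothelial cells, Tissue Factor levels were quantified by ELISA.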
Test [16] in a line: BSK_3C_uPAR: BioMAP Diversity Plus: 3C Assay for Urokinase-type plasminogen activator receptor (uPAR) Biomarker Activity (AID 2282998). As to conditions: BioMAP 3C HUVEC, uPAR biomarker ELISA; actives raise or lower the signal. In a few lines: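 A multiplexed primary-cell system built on human umbilical vein endothelium was used, with chemical present for 24 h before reading. Cell-surface uPAR was detected by ELISA; signal change in either direction counted against DMSO.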
Background: ELISA stands for enzyme-linked immunosorbent assay.

Test [17] in a line: BSK_3C_VCAM1: BioMAP Diversity Plus: 3C Assay for Vascular cell adhesion molecule 1 (VCAM1) Biomarker Activity (AID 2282999). As to conditions: BioMAP 3C HUVEC, VCAM1 ELISA, cytokine-stimulated; actives raise or lower the signal. A digest of the protocol:
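Vascular primary endothelium (human umbilical vein) was exposed to chemicals and assayed 24 h later. VCAM-1 levels came from ELISA, with DMSO serving as baseline for bidirectional fitting.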

Test [18] in a line: BSK_4H_Eotaxin3: BioMAP Diversity Plus: 4H Assay for Eotaxin 3 Biomarker Activity (AID 2283000).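 As to outcome: CCL26 protein level quantified by ELISA in parallel with SRB cytotoxicity check.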 Conditions: primary human endothelial cells (HUVEC); actives raise or lower the signal. A digest of the protocol:
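Chemicals were added to human umbilical vein endothelium cultures, and Eotaxin-3 was quantified by ELISA at 24 h. Values were derived by bidirectional fitting with DMSO serving as negative control and activity baseline.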

Read-out in test [19]: Intercellular Adhesion Molecule 1 (ICAM1), ICAM1 (gene 3383)
Description: BSK_3C_ICAM1: BioMAP Diversity Plus: 3C Assay for Intercellular Adhesion Molecule 1 (ICAM1) Biomarker Activity (AID 2283003). Conditions: primary human endothelial cells (HUVEC); actives raise or lower the signal. A digest of the protocol: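 ELISA read-out of ICAM-1; HUVEC (primary human), 3C system, 24 h post-dosing; bidirectional fit vs DMSO baseline.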

Test [20] is described as follows: BSK_3C_Proliferation: Cell Proliferation Assessment in the BioMAP Diversity Plus: 3C Assay (AID 2283006).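 As to AC50: potency may reflect either rise or fall in cell number versus DMSO.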 As to conditions: primary human endothelial cells (HUVEC). A digest of the protocol:
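HUVEC, sub-confluent; 48 h chemical exposure; 10% TCA fix, 0.1% SRB stain, A560 total protein. Gain or loss of signal fitted both directions vs DMSO control.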

Cellular tumor antigen p53 (Homo sapiens), sequence (P04637 whole entry, looked up): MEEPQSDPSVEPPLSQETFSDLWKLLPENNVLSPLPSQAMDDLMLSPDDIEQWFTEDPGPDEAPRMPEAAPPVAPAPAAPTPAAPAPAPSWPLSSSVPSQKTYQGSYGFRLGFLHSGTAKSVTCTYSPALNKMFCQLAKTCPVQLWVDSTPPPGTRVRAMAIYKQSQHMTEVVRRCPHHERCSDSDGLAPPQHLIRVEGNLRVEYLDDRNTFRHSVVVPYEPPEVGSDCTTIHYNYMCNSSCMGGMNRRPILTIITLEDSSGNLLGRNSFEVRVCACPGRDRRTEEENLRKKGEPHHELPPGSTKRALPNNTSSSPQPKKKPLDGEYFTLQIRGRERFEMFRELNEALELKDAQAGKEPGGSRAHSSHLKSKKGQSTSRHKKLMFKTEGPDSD
Nuclear receptor subfamily 1 group I member 2 (Homo sapiens), sequence (O75469 whole entry, looked up, the tested form may be a part): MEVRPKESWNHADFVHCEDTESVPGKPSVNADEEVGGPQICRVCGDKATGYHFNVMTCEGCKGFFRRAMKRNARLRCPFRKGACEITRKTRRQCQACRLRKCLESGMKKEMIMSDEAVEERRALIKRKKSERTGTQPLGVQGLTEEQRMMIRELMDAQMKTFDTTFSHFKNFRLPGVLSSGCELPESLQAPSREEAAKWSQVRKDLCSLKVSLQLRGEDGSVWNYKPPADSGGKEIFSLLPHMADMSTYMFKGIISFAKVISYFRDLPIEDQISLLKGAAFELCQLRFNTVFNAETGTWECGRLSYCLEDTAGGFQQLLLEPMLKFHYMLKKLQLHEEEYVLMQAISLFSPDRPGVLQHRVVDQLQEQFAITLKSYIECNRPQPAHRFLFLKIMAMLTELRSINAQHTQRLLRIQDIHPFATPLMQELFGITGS
human Peroxisome Proliferator-activated Receptor delta (PPARd), PPARD (gene 5467), sequence (Q03181 whole entry, looked up, the tested form may be a part): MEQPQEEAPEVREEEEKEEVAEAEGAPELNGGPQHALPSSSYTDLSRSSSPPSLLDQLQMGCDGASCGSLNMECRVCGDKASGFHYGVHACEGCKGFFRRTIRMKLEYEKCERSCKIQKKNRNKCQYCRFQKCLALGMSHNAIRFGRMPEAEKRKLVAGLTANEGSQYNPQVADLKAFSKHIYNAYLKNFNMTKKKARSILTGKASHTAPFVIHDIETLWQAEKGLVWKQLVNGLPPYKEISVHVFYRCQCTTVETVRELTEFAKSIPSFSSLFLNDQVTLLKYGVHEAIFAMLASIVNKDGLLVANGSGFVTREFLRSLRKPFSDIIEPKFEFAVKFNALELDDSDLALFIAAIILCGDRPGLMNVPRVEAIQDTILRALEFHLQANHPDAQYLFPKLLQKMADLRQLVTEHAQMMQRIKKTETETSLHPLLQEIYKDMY
Myc proto-oncogene protein (Homo sapiens), sequence (P01106 whole entry, looked up): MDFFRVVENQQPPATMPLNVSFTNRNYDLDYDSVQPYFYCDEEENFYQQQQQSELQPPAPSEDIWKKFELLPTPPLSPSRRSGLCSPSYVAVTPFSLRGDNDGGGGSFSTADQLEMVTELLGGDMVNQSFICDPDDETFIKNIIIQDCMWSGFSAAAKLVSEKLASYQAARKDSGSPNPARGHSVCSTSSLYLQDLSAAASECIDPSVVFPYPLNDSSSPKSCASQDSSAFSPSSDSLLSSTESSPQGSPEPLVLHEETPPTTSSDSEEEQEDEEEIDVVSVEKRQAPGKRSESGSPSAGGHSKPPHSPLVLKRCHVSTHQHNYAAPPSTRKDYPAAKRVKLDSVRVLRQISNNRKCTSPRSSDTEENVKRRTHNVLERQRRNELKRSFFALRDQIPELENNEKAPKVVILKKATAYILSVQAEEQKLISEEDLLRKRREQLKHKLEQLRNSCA
human Retinoic Acid Receptor beta (RARb), RARB (gene 5915), sequence (P10826 whole entry, looked up): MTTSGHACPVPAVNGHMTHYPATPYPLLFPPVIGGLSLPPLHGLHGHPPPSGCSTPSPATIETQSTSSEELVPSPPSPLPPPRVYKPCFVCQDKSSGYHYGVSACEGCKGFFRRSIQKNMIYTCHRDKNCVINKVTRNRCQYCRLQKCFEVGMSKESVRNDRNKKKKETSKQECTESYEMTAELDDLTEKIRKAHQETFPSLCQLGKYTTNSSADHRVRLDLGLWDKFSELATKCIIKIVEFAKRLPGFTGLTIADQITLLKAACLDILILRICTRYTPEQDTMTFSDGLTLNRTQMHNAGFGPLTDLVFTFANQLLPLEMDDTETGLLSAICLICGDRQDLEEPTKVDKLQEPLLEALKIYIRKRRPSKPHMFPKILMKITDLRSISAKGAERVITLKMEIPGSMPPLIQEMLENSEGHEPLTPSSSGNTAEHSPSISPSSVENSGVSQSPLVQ
Transcriptional activator Myb (Homo sapiens), sequence (P10242 whole entry, looked up): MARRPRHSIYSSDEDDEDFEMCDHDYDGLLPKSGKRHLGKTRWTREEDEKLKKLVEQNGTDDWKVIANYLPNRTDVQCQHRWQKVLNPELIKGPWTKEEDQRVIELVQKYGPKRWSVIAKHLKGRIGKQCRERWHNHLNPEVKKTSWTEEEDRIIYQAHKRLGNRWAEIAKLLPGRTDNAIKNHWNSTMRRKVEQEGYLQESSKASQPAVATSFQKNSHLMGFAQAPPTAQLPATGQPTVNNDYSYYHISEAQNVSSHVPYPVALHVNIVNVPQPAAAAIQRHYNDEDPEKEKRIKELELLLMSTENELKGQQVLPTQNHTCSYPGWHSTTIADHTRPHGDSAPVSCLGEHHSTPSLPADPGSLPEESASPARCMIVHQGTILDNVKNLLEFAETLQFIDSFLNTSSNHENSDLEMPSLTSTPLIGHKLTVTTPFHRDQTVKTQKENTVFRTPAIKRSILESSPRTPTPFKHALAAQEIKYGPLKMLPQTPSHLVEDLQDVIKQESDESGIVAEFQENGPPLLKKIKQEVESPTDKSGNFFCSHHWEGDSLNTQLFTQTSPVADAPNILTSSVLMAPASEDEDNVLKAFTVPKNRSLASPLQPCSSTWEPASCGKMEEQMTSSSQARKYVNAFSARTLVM
Nuclear respiratory factor 1 (Homo sapiens), sequence (Q16656 whole entry, looked up, the tested form may be a part): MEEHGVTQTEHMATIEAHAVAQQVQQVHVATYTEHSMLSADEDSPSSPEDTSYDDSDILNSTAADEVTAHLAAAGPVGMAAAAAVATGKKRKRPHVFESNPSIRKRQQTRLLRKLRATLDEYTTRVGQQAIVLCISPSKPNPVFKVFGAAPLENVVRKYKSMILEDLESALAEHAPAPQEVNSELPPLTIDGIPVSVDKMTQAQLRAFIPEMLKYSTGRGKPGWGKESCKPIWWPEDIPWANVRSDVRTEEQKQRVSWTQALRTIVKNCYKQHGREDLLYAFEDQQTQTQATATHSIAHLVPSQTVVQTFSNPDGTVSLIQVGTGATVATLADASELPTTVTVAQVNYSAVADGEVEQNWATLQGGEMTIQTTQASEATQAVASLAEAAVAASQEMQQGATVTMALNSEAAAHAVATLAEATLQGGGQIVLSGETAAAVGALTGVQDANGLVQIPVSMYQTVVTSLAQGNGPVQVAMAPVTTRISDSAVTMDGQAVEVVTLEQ
human Peroxisome Proliferator-activated Receptor alpha (PPARa), PPARA (gene 5465), sequence (Q07869 whole entry, looked up, the tested form may be a part): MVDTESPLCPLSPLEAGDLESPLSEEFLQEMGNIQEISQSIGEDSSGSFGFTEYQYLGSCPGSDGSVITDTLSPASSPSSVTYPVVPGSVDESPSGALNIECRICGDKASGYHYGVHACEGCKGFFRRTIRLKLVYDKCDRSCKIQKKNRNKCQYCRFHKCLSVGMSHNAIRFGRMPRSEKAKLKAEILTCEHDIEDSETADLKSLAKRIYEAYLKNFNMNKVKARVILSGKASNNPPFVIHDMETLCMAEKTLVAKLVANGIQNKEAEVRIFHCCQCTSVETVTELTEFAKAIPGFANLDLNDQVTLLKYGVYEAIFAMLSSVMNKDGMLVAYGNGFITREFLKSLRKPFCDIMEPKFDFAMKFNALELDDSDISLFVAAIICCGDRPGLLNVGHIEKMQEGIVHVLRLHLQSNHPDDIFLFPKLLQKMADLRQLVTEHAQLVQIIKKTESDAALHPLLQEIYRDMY

For `CC(=O)CCc1ccc2c(c1)OCO2`, the call in test [1], in test [2], in [3], in [4], in test [5] and in [6] was inactive. In addition, the call in test [7], in [8], in test [9], in test [10], in test [11] and in test [12] was inactive. In addition, the compound was classed as inactive in [13].
As to `CCCCc1ccc(O)cc1`, the result in [1], in [2], in [3], in [4], in test [5] and in test [7] was inactive. Also, the compound was classed as inactive in test [8], in test [9], in [10], in test [14] and in [13]. Further, the AC50 in test [6] was 66.7 µM (active); in test [12], 57.1 µM (active).
For `O=C(O)C(F)(F)C(F)(F)C(=O)O`, the result in test [1], in [2], in test [3], in [4], in test [5] and in test [6] was inactive. For the same compound, the result in test [7], in test [15], in [16], in test [17], in test [18] and in test [9] was inactive. Besides, the outcome in [10], in test [19], in test [14], in test [11], in test [20] and in test [12] was inactive. Moreover, the call in [13] was inactive.
Consider `COP(=O)(CCC(=O)NCO)OC`, for which the outcome in [1], in test [2], in test [3], in test [4], in test [5] and in [6] was inactive. The result in test [7], in test [8], in test [15], in [16], in [17] and in test [18] was inactive. Further, the outcome in [10], in test [19], in [20] and in [12] was inactive. The AC50 in test [18] was 0.15 µM (active).
As for `Cc1ccc2c(c1N)C(=O)c1ccccc1C2=O`, the outcome in [1], in test [2], in test [3], in test [4], in test [7] and in test [8] was inactive. Further, the outcome in test [17], in [9], in test [10], in test [19], in test [20] and in test [12] was inactive. Besides, the AC50 in test [5] was 25.4 µM (active); in test [6] it was 42.4 µM (active); in [15] it was 20 µM (active); in test [16], 3.89 µM (active); in [18], 9.4 µM (active); in [13], 2.89 µM (active).
For `O=C(O)C=CC(F)(C(F)(F)F)C(F)(F)F`, the compound was classed as inactive in [1], in test [2], in test [3], in test [4], in test [5] and in test [6]. In addition, the result in test [7], in test [15], in test [16], in test [17], in [18] and in test [9] was inactive. In addition, the compound was called inactive in test [10], in test [19], in [20] and in test [12].
Regarding `CCCCCCCc1ccc(O)cc1`, the call in test [1], in [2], in [3], in test [4], in test [5] and in test [6] was inactive. For the same compound, the call in [7], in test [9], in test [10], in test [14], in test [11] and in [12] was inactive. Also, the AC50 was 14.1 µM (active) and 7.28 µM (active) and 7.2 µM (active) in [6]; 38 µM (active) in test [15]; 38.2 µM (active) in test [16]; 35.1 µM (active) in test [17]; 31.5 µM (active) in [18]; 37.3 µM (active) in test [19]. Also, the AC50 was 14.3 µM (active) in [20] and 24.3 µM (active) in test [12].
